SMILES strings stand for the structures. Several values for one entry are separate records, joined by “and”; a condition that tells them apart may be missing. Equal entries are not always repeated. Results filed as inconclusive are left out. A structure can be active in one record and inactive in another. Activity calls are given as the source filed them. Unless noted, calls come from the whole dose curve; as a rule, active = well fitted curve in the direction sought with a large enough effect in the repeat runs; inconclusive = weak or mixed curves; inactive = no such curve, though single readings can be large; an effect the other way counts as inactive or inconclusive.

The nature of assay [1]: qHTS assay to identify small molecule antagonists of the retinoid acid receptor (RAR) signaling pathway - cell viability counter screen (AID 1159551). Note: nearly all actives have a fitted effect of over 35% in size. Note: potency is the fitted concentration of half-maximal effect. In a few lines:
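In this counter screen, the RARE-luciferase line C3RL4 was exposed for 6 h at 37 C and 5% CO2 to compounds with retinol at 1 uM final. Cellular ATP, read by luminescence, served as the viability measure.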

Assay [2] can be described thus: qHTS assay to identify small molecule antagonists of the estrogen related receptor (ERR) signaling pathway - cell viability counter screen (AID 1224818). Note: potency is the fitted concentration of half-maximal effect. In a few lines: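 Viability of ERR cells, CellTiter-Fluor fluorescence; 17.5 h compound exposure at 37 C, DMSO vehicle; 30 min reagent incubation at 37 C/5% CO2.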
In general terms: qHTS replaces the single test concentration by a dilution series.

Assay [3] is described as follows: qHTS assay to identify small molecule antagonists of the estrogen related receptor (ERR) signaling pathway from Tox21 library - cell viability counter screen (AID 1224834). Note: nearly all actives have a fitted effect of over 30% in size. Note: potency is the fitted concentration of half-maximal effect. In a few lines:
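Counter screen run in ERR cells (2,000 cells/well): cells pre-incubated 6 h, then treated with compounds for 17.5 h at 37 C. Fluorescence was read 30 min after CellTiter-Fluor addition.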

A short description of assay [4]: qHTS assay to identify small molecule agonists of the retinoic acid receptor (RAR) signaling pathway (AID 1159553). In a few lines: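 In this cell-based screen, 1,000 C3RL4 cells per well were cultured overnight, dosed with test chemicals in DMSO for 6 hr, and assessed for RARE luciferase luminescence.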
A short description of assay [5]: qHTS assay to identify small molecule antagonists of the estrogen related receptor (ERR) signaling pathway (AID 1224819; note: potency is the fitted concentration of half-maximal effect; nearly all actives have a fitted effect of over 50% in size). In a few lines:
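Seed ERR cells 2,000/well; rest 6 h at 37 C/5% CO2; pin compounds in DMSO; incubate 18 h at 37 C; add One-Glo; wait 30 min at room temperature; measure luminescence.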

Assay [6] in a line: qHTS assay to identify small molecule agonists of the estrogen related receptor (ERR) signaling pathway (AID 1224820). In a few lines: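 Following a 6 h settling period, 2,000 ERR cells per well receive DMSO-dissolved compounds by pin tool and incubate 18 h at 37 C; agonist activity is scored from One-Glo luminescence read 30 min post-addition.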
Assay [7] has as its system estrogen-related receptor alpha (ERRalpha) with PGC-1alpha coactivator, human. Briefly: qHTS assay to identify small molecule antagonists of the estrogen related receptor signaling pathway with the pleiotropic PPARgamma coactivator (PGC) (AID 1224821; calls by dose curve; note: nearly all actives have a fitted effect of over 50% in size; note: potency is the fitted concentration of half-maximal effect). In a few lines: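 Screening used NTP's PGC/ERR cells, dosed via pin tool with compound in DMSO alongside positive and negative controls. After 18 h at 37 C, One-Glo reagent sat 30 min at room temperature before luminescence detection.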

A short description of assay [8]: qHTS assay to identify small molecule antagonists of the estrogen related receptor signaling pathway with the pleiotropic PPARgamma coactivator (PGC) cell viability counter screen (AID 1224822; note: potency is the fitted concentration of half-maximal effect). In a few lines: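 17.5 h compound treatment of PGC/ERR cells at 37 C; readout CellTiter-Fluor fluorescence; run alongside the PGC/ERR antagonist screen to flag cytotoxic compounds.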

Assay [9] is described as follows: qHTS assay to identify small molecule agonists of the estrogen related receptor signaling pathway with the pleiotropic PPARgamma coactivator (PGC) (AID 1224823). In a few lines:
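In this quantitative high-throughput screen, an 18 h, 37 C treatment of PGC/ERR cells with compounds in DMSO preceded a One-Glo luminescence read taken after 30 min at room temperature.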

Assay [10] is described as follows: qHTS assay to identify small molecule antagonists of the retinoic acid receptor (RAR) signaling pathway (AID 1159552; note: nearly all actives have a fitted effect of over 50% in size). In a few lines:
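Antagonism of retinol-induced RARE reporter activity was measured in C3RL4 cells. Exposure to compounds and 1 uM final retinol lasted 6 hr at 37 C, with luminescence as endpoint.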

For `Clc1ccc2c(c1)C(N1CCNCC1)=Nc1ccccc1O2`, the Potency result in assay [1], in assay [2] and in [3] was “inactive” each time.
With `O=C(Cl)c1cccc(C(=O)Cl)c1`, the Potency entry in assay [1] and in [3] was “inactive” throughout.
As for `CCCCCC(=O)O[C@]1(C(C)=O)CC[C@H]2[C@@H]3CCC4=CC(=O)CC[C@]4(C)[C@H]3CC[C@@]21C`, in assay [1], the Potency result is “inactive”. Besides, the Potency in [3] was 48.2 µM (active) and 29.8 µM (active).
For the compound `Oc1ccc(Cl)cc1Cc1cc(Cl)ccc1O`, the Potency result in assay [4] was “inactive”. The Potency in assay [3] was 44.1 µM (active) and 61.1 µM (active) and 29.8 µM (active).
`COC(=O)/C=C/c1ccccc1`: the Potency result in assay [1], in assay [4] and in assay [3] was “inactive” in each case.
Consider `O=Nc1ccc(Nc2ccccc2)cc1`, for which the Potency in assay [3] was 19.4 µM (active) and 24.3 µM (active).
Take `CC(C)CCCCCCc1ccc(O)cc1`: the Potency in assay [1] is 78.3 µM (active); in assay [3] it was 7.83 µM (active) and 48.6 µM (active). Further, in [4], the Potency result was “inactive”.
For `CCN(CC)C(=S)SSC(=S)N(CC)CC`, the Potency entry in [1] was “inactive”. Moreover, the Potency in assay [5] is 10.9 µM (active) and 16.2 µM (active); in assay [7], 386 nM (active) and 1.39 µM (active); in assay [8], 386 nM (active) and 220 nM (active); in [3], 243 nM (active) and 88.4 nM (active) and 335 nM (active). The compound was classed as inactive in assay [6] and in assay [9].
Turning to `Cc1c(O)cccc1C(=O)N[C@@H](CSc1ccccc1)[C@H](O)CN1C[C@H]2CCCC[C@H]2C[C@H]1C(=O)NC(C)(C)C`, the Potency entry in assay [1] and in assay [7] was “inactive” each time. Further, the Potency in assay [2] was 10.6 µM (active); in assay [5], 19.6 µM (active); in assay [8] it was 10.6 µM (active); in assay [3] it was 8.41 µM (active) and 11.9 µM (active). Moreover, the compound was classed as inactive in assay [6] and in [9].
On to `Nc1cc(Cl)c(-c2cc(Cl)c(N)cc2Cl)cc1Cl`, for which the Potency in [1] is 30.6 µM (active); in assay [3], 48.5 µM (active) and 30.6 µM (active). Moreover, in [4], the Potency result was “inactive”.
Take `CC(C)(C)NC(=O)[C@@H]1CN(Cc2cccnc2)CCN1C[C@@H](O)C[C@@H](Cc1ccccc1)C(=O)N[C@H]1c2ccccc2C[C@H]1O`: the Potency result in assay [1] and in assay [3] was “inactive” in each case.
Turning to `Cc1ccc(-c2cc(C(F)(F)F)nn2-c2ccc(S(N)(=O)=O)cc2)cc1`, the Potency in assay [1] is 60.9 µM (active) and inactive. Further, the Potency entry in assay [2], in assay [7] and in assay [8] was “inactive” throughout. Besides, the outcome in assay [6] and in [9] was inactive.
On to `COc1ccc(CCN(C)CCCC(C#N)(c2ccc(OC)c(OC)c2)C(C)C)cc1OC` (stereo not given), for which the Potency entry in [1] and in assay [2] was “inactive” in each case. Also, the Potency in assay [3] is 54.4 µM (active).
Consider `CC1COC(=O)O1` (stereo not given), for which the Potency entry in assay [1] and in assay [3] was “inactive” in each case.
As to `C=C(C)C(=O)O`, the Potency result in assay [1] and in [3] was “inactive” each time.
For the compound `CCCN[C@H]1CCc2nc(N)sc2C1`, the Potency entry in assay [1] and in assay [3] was “inactive” in each case.
`O=S(=O)(O)c1ccc2nc(-c3ccccc3)[nH]c2c1`: the Potency entry in [10], in assay [4] and in assay [3] was “inactive” each time.
Turning to `C=CC(=O)OCCCCCCOC(=O)C=C`, the Potency entry in assay [4] is “inactive”. Also, the Potency in assay [3] is 54.5 µM (active).
On to `CNCCC(Oc1ccc(C(F)(F)F)cc1)c1ccccc1` (stereo not given), for which the Potency result in [1] and in [2] was “inactive” throughout. Moreover, the Potency in assay [3] was 60.3 µM (active).
On to `CCC(=O)/C=C/C1C(C)=CCCC1(C)C` (stereo not given), for which the Potency result in assay [1] and in [3] was “inactive” throughout.
In the case of `COc1ccc(CCN2CCC(Nc3nc4ccccc4n3Cc3ccc(F)cc3)CC2)cc1`, the Potency in assay [1] is 44.2 µM (active); in [3], 22.2 µM (active) and 26.6 µM (active).
Regarding `O`, the Potency result in assay [1] and in assay [3] was “inactive” in each case.
